Measurements from publication PMC8769072, “Proteome‐scale mapping of binding sites in the unstructured regions of the human proteome” (Molecular Systems Biology, 2022).

Target: KEAP1 321-609, Q14145
Sequence (Q14145 321-609): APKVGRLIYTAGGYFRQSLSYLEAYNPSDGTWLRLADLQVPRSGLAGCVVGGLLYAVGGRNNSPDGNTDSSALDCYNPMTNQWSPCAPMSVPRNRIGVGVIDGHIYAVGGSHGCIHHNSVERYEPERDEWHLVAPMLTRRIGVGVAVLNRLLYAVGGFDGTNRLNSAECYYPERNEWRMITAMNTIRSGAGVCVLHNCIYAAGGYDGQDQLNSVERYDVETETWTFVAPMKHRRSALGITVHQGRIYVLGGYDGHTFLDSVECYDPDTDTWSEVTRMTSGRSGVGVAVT

Selected by phage display, active:
YDPVTGEWKSLAKLPE [KLHL24, Q6TFL4] confidence 3
TDELLRHPVTGEVVER [C6orf132, Q5T0Z8] confidence 4
VLPDALTDGSDVVSDL [CFAP36, Q96G28] confidence 2
PSPETGEAKRSAFVEV [PRDM8, Q9NQV8] confidence 3
LENNSETGELQPVLPE [TRIM37, O94972] confidence 2
FDAVTGEFTGMPEQWA [PAK1, Q13153] confidence 3
PINPSTGELSTSSSSN [MCC, P23508] confidence 4

Target: MAP1LC3A 2-121, Q9H492

Selected by phage display, active:
FPSSGFTDLAEIVSRI [PNPLA6, Q8IY17] confidence 3
GWDYGIGGGWDHISVR [TECPR1, Q7Z6L1] confidence 2
TENDDFAILFAPKAAM [ATG2B, Q96BY7] confidence 3
LEDSFAHLQLSGDNTA [RNF146, Q9NTX7] confidence 3
DFTFLRPLSVQQPTAL [PCDHGC5, Q9Y5F6] confidence 3
PQALERADGSWAWVVL [SLC16A5, O15375] confidence 3
QVDEVTDLLASFTSLS [ANKRD54, Q6NXT1] confidence 3
TDTHWTDLTHLIEKLK [TRIM59, Q8IWR1] confidence 3
RGGGSVGSDVGQRLPV [KCNT1, Q5JUK3] confidence 2
MVEAGGLLEKWTLLEE [APOBR, Q0VD83] confidence 4
HDDFVMIDFKPAFSKD [ATG13, O75143] confidence 3
ANGWQIISSSSGATPT [SP1, P08047] confidence 4
WEEFESLQKQEVKNLH [PTPN6, P29350] confidence 2
RQEEKQVLLQADWTLL [ZNF579, Q8NAF0] confidence 2
DGDTLDSDEFAILDAP [ATG2A, Q2TAZ0] confidence 4
WTDLENSIVSVERMQD [ABCC6, O95255] confidence 3
NLAPSDEESSWTTLSQ [APBB2, Q92870] confidence 2
TAQQLETTTERWLVID [CC2D1A, Q6P1N0] confidence 3
WATIEPAPDAASLLAS [AKAP13, Q12802] confidence 3
VLASMKNTYEVLDFLG [HIPK3, Q9H422] confidence 2
WRDMTTITEDEISKLR [CACTIN, Q8WUQ7] confidence 2
GPDSFTVLGNSMPSVF [BCL9, O00512] confidence 4
TVNEWAHLQEDTNSHI [ANKRD62, A6NC57] confidence 4
EWQHLDSAQRTPYRDM [ZNF487, B1APH4] confidence 2
WEDLEARINAENEVPI [CEP170B, Q9Y4F5] confidence 2
DLTESSSMVDGDWTMV [RIC1, Q4ADV7] confidence 4
SPNREWEVLQPAPHQV confidence 3
QGSRQDSWEVVEGLRG [OSBPL3, Q9H4L5] confidence 2
GWETVEMHPAYTEEEL [NUCB1, Q02818] confidence 2
GPEAASGEWELLRLDS [ESPL1, Q14674] confidence 2
WVWLGNEAELLESMGD [TMEM132C, Q8N3T6] confidence 4
YELLTENDMLPNMRIG [JAK2, O60674] confidence 2

Target: KPNA4 68-487, O00629
Sequence (O00629 68-487): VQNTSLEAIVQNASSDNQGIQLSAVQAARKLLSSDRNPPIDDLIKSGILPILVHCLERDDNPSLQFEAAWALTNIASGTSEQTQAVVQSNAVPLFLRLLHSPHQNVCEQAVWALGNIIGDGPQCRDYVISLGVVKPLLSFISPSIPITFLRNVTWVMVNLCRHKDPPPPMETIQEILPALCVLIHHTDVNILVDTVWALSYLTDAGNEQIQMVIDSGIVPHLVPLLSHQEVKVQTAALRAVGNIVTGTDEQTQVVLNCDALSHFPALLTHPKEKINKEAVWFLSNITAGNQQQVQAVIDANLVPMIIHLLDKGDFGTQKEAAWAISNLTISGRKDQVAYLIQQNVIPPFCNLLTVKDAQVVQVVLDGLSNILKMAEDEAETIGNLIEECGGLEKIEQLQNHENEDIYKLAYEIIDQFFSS

Selected by phage display, active:
ELKRKLEQEQKLVEVL [MKL2, Q9ULH7] confidence 3
ELKRIKTEDGEGIVIA [FOXK2, Q01167] confidence 2
HEISLKRSYESVEGNI confidence 3
DHQFPAKRPRLSEPQG [HJURP, Q8NCD3] confidence 2
KRPRYDDTVKINSMGG [ZNF318, Q5VUA4] confidence 3
WKRDSSGNKIMHPVSG [NUDT9, Q9BW91] confidence 2
LESKRPRLEQVSDSHF confidence 2
GKRPYEAIEAGKAFRY [ZNF471, Q9BX82] confidence 2
SPTILGKRSYEQHNGV [MTA1, Q13330] confidence 2
SLAPVKRTYEQMEFPL [ADNP, Q9H2P0] confidence 3
ESPSVKRMRLSEGWAT [MEF2C, Q06413] confidence 2
GVKRTYSEVYPGQQYL [ZMIZ2, Q8NF64] confidence 3
AGVKRSAAEMYGSVTE [HNRNPC, P07910] confidence 3
AEQSKRPRLEVGHQGV [EP400, Q96L91] confidence 3
EDSIEPPHKRLALSSE [DMTF1, Q9Y222] confidence 3
KRPHQEFGISSQGAYL [PDE3B, Q13370] confidence 2
AIKRGYDDLQTIVPTA [MLX, Q9UH92] confidence 2
RGLKRSLSEMEIGMVV [SRF, P11831] confidence 2
VHTTSKRPRLDPVLAD [FAM90A22P, A8MWA6] confidence 2
DLKRRLDSITSSQSSA [KDR, P35968] confidence 2
GLKRPASQDFEYLQEE [NRK, Q7Z2Y5] confidence 2
MSSSPVKRQRMESALD [TALDO1, P37837] confidence 3

Target: MAP1LC3B 2-119, Q9GZQ8

Selected by phage display, active:
PQALERADGSWAWVVL [SLC16A5, O15375] confidence 3
WTDLENSIVSVERMQD [ABCC6, O95255] confidence 2
GPDSFTVLGNSMPSVF [BCL9, O00512] confidence 3
DLTESSSMVDGDWTMV [RIC1, Q4ADV7] confidence 4
WVWLGNEAELLESMGD [TMEM132C, Q8N3T6] confidence 3
YELLTENDMLPNMRIG [JAK2, O60674] confidence 2
